Data on 15 compounds can be found in PubChem BioAssay (NCATS).

Inconclusive results are not listed. The source made the active and inactive calls. Calls follow the shape of the dose curve; as a rule, active = well fitted inhibition curve with a large enough effect; inconclusive = small, poorly fitted or top-dose-only effect; inactive = flat fitted curve, though single readings scatter.
% is scaled to controls: 0 for no effect and ±100 for the full control effect.

The test system of the first experiment is CRL-7250. As to the kind of experiment: Cytotoxic Profiling of Annotated Libraries Using Quantitative High-Throughput Screening (AID 1296008). Also: nearly all actives have a fitted effect of over 60% in size. The following applies: Five cell lines viability, CellTiter-Glo ATP luminescence, 48-72 h; max response: hits give low values. In outline:
(§1)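 Cytotoxicity was measured as CellTiter-Glo ATP luminescence, read after 10 min at room temperature. Compound treatment of the cells lasted 48 or 72 hr at 37 degrees Celsius in a qHTS format.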
A general note: ATP-based viability assays read luminescence as a measure of living cells.
Take `Cc1cc(CS(=O)(=O)c2ccccc2)cc(OCc2ccc(CN3CCCC3CO)cc2)c1` (stereo not given): the max response was 4.21% (inactive). Still for that read-out and setting: the value for `C=C1CC[C@@H]2[C@](C)(CO)[C@H](O)CC[C@@]2(C)[C@@H]1CC(O)C1=CCOC1=O` (stereo not given in full) was -6.08% (inactive); that for `COc1ccc([C@H](Cc2ccncc2)c2ccccc2)cc1OC1CCCC1` was -5.35% (inactive).

The test system of another experiment is HaCat. The description is as above. The following applies: Five cell lines viability, CellTiter-Glo ATP luminescence, 48-72 h; max response: hits give low values. An outline of the steps: as §1
For the compound `COc1ccc(C(=O)O[C@H]2C=COC=C3C=C4C(=O)N(C)C(=S)C(=O)N4[C@@H]32)cc1Oc1cc(C=O)ccc1O`, the compound was called inactive. For `Cc1[nH]c(/C=C2\C(=O)Nc3cc(-c4ccccc4)ccc32)c(C)c1CCC(=O)O`, the compound was called inactive. `C=C1CC[C@@H](O)[C@]2(C)CC[C@H]3C(=C)C(=O)O[C@@H]3[C@@H]12`: the compound was classed as inactive. Still for that read-out and setting: under `COC(=O)c1ccc2c(c1)[nH]c1ncnc(NCCCN3CCCCC3)c12` stands “inactive”. The same measure, in the same setting: under `CC(C)OC(=O)N1CCC(Oc2ncnc3c2cnn3-c2ccc(S(C)(=O)=O)cc2F)CC1` stands “inactive”. On to `C=C1C(=O)OC2C=C(C)CC/C=C(\CO)CC(O)C12` (stereo not given), for which the outcome was inactive. On the same count and under the same terms, the value for `C=C1CC[C@H]2C(=C)CC[C@H]3C(=C)C(=O)O[C@@H]3[C@@H]12` was “inactive”; that for `C=C1C(=O)OC2CC(C)C(CCC(C)=O)=CCC12` (stereo not given) was “inactive”; that for `CN(C)c1cccc(Oc2cnc(Nc3cccc(O)c3)nc2)c1` was “inactive”.

Take `CC1OC2OC(=O)C3(C)CC4C5(CO5)C5=CC(=O)OC(C)(C)C5=CC(=O)C4(C)C(C1=O)C23` (stereo not given): the result was inactive. With `CN1CC2CN(c3ccc4oc5ccccc5c(=O)c4c3)CC2C1` (stereo not given), the compound was classed as inactive. Take `NCC(CNc1nc(Nc2cccc(NC(=O)N3CCCC3)c2)ncc1I)C(=O)c1cccs1` (stereo not given): the call was inactive.
